A short description of test [1]: Quantitative High-Throughput drug screen in 47 multiple myeloma cell lines against the NCATS MIPE library collection: Karpas620_DSMZ cell viability assay (AID 1918959). Further: nearly all actives have a fitted effect of over 30% in size. In outline:
(§1)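 Luminescent ATP measurement with CellTiter-Glo gives viability, scaled between DMSO-only wells (100%) and media-only wells (0%). Cells, 500 per well, faced library compounds for 48 hours at 37C.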

Test [2] in a line: Quantitative High-Throughput drug screen in 47 multiple myeloma cell lines against the NCATS MIPE library collection: KMM1_JCRB cell viability assay (AID 1918960). Further: nearly all actives have a fitted effect of over 30% in size. In outline:
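Myeloma cells at 500 per well in 1536-well format treated with MIPE 4.0 library by pin transfer for 48 h at 37C, 5% CO2. Viability from ATP luminescence (CellTiter-Glo), normalized to DMSO (100%) and media-only (0%) wells.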

A short description of test [3]: Quantitative High-Throughput drug screen in 47 multiple myeloma cell lines against the NCATS MIPE library collection: Karpas417_ECACC cell viability assay (AID 1918961). The note with it: Karpas417 myeloma viability, CellTiter-Glo ATP luminescence, 48 h; viability (% of DMSO): at 45.8 µM (top of the series). The procedure, abridged:
(§2)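 Steps: seed 500 cells per well; pin-transfer MIPE 4.0 library; incubate 48 h at 37C, 5% CO2, humidified; add CellTiter-Glo, 5 min room temperature; read luminescence.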
A general note: In ATP-based viability assays light output follows the ATP content of the culture.

Test [4] is described as follows: Quantitative High-Throughput drug screen in 47 multiple myeloma cell lines against the NCATS MIPE library collection: KHM11_PLB cell viability assay (AID 1918962). Further: nearly all actives have a fitted effect of over 35% in size. In outline:
as §1

The nature of test [5]: Quantitative High-Throughput drug screen in 47 multiple myeloma cell lines against the NCATS MIPE library collection: JIM3_ECACC cell viability assay (AID 1918963; further: nearly all actives have a fitted effect of over 35% in size). In outline:
as §1

Test [6] is described as follows: Quantitative High-Throughput drug screen in 47 multiple myeloma cell lines against the NCATS MIPE library collection: INA6_PLB cell viability assay (AID 1918965; further: nearly all actives have a fitted effect of over 55% in size). The procedure, abridged: as §2
Test [7] in a line: Quantitative High-Throughput drug screen in 47 multiple myeloma cell lines against the NCATS MIPE library collection: JJN3_DSMZ cell viability assay (AID 1918966; further: nearly all actives have a fitted effect of over 50% in size). The procedure, abridged:
(§3)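 CellTiter-Glo luminescence (ATP) after 48 h compound exposure, 37C/5% CO2; 500 cells/well; MIPE 4.0 approved/investigational drugs pinned in; DMSO = 100%, media only = 0% viability.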

The nature of test [8]: Quantitative High-Throughput drug screen in 47 multiple myeloma cell lines against the NCATS MIPE library collection: H1112_PLB cell viability assay (AID 1918967; further: nearly all actives have a fitted effect of over 30% in size). The procedure, abridged:
as §3

Test [9] in a line: Quantitative High-Throughput drug screen in 47 multiple myeloma cell lines against the NCATS MIPE library collection: Karpas25_ECACC cell viability assay (AID 1918968; further: nearly all actives have a fitted effect of over 35% in size). The procedure, abridged: as §3
The nature of test [10]: Quantitative High-Throughput drug screen in 47 multiple myeloma cell lines against the NCATS MIPE library collection: KMS27_JCRB cell viability assay (AID 1918970). Further: nearly all actives have a fitted effect of over 30% in size. The following applies: KMS27 myeloma cells, CellTiter-Glo ATP viability, 48 h; viability (% of DMSO): at 45.8 µM (top of the series). The procedure, abridged: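 Each line is seeded at 500 cells per well and treated with library compounds for 48 hours under 37 °C, 5% CO2. CellTiter-Glo is then added for 5 min at room temperature before median relative luminescence is recorded.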

A short description of test [11]: Quantitative High-Throughput drug screen in 47 multiple myeloma cell lines against the NCATS MIPE library collection: KMS12BM_JCRB cell viability assay (AID 1918971). Further: nearly all actives have a fitted effect of over 35% in size. The procedure, abridged: (§4)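 Inhibition of cell viability is measured here. Each line was plated at 500 cells per well, treated with MIPE 4.0 drugs, kept 48 hours at 37C, then assayed for ATP content by CellTiter-Glo luminescence.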

Test [12] can be described thus: Quantitative High-Throughput drug screen in 47 multiple myeloma cell lines against the NCATS MIPE library collection: KMS12PE_JCRB cell viability assay (AID 1918972). Further: nearly all actives have a fitted effect of over 30% in size. In outline: as §2
Test [13] in a line: Quantitative High-Throughput drug screen in 47 multiple myeloma cell lines against the NCATS MIPE library collection: KMS20_JCRB cell viability assay (AID 1918973). Further: nearly all actives have a fitted effect of over 45% in size. The procedure, abridged: as §3
Test [14] is described as follows: Quantitative High-Throughput drug screen in 47 multiple myeloma cell lines against the NCATS MIPE library collection: KMS26_JCRB cell viability assay (AID 1918975). Further: nearly all actives have a fitted effect of over 45% in size. In outline: as §4
A short description of test [15]: Quantitative High-Throughput drug screen in 47 multiple myeloma cell lines against the NCATS MIPE library collection: MMM1_PLB cell viability assay (AID 1918976). Further: nearly all actives have a fitted effect of over 35% in size. The procedure, abridged:
(§5)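 Inhibition of viability over 48 h was scored by ATP content (CellTiter-Glo) in 500-cell wells. Zero and full viability were defined by media-only and DMSO-only wells.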

A short description of test [16]: Quantitative High-Throughput drug screen in 47 multiple myeloma cell lines against the NCATS MIPE library collection: NCIH929_DSMZ cell viability assay (AID 1918978). Further: nearly all actives have a fitted effect of over 35% in size. In outline:
as §5

Test [17] is described as follows: Quantitative High-Throughput drug screen in 47 multiple myeloma cell lines against the NCATS MIPE library collection: OCIMY1_PLB cell viability assay (AID 1918979). Further: nearly all actives have a fitted effect of over 35% in size. In outline: as §5
Test [18] can be described thus: Quantitative High-Throughput drug screen in 47 multiple myeloma cell lines against the NCATS MIPE library collection: KMS21BM_JCRB cell viability assay (AID 1918974). The following applies: ATP luminescence, 48 h; viability: at 45.8 µM (top of the series). The procedure, abridged:
as §3

Test [19] can be described thus: Quantitative High-Throughput drug screen in 47 multiple myeloma cell lines against the NCATS MIPE library collection: MOLP8_DSMZ cell viability assay (AID 1918977). Further: nearly all actives have a fitted effect of over 45% in size. In outline: as §5
The nature of test [20]: Quantitative High-Throughput drug screen in 47 multiple myeloma cell lines against the NCATS MIPE library collection: JIM1_ECACC cell viability assay (AID 1918964). The procedure, abridged: as §3

From PubChem BioAssay (NCATS) come the findings set out here.

Molecules are shown by their SMILES. Results filed as inconclusive are left out. Activity calls are given as the source filed them. The call rests on the fitted dose curve; in most records, active means well fitted curve in the direction sought with a large enough effect; inconclusive means small, poorly fitted or top-dose-only effect, or another doubt; inactive means no such curve, though single readings can be large; an effect the other way counts as inactive or inconclusive. Starred links: 1 amine or outer side, 2 acyl side, 3 side chain; linkers in the order of their positions; H or OH if unused. Positions of bridges follow the written chain, without caps; N, C: chain ends. Non-standard residues stand in square brackets, D forms with d. Residues, ends and D or L forms follow the SMILES beside them. Chains are numbered I, II in the order given. Actinocin(9to1) = Cc1c2oc3c(C)ccc(C(=O)[*:1])c3nc-2c(C(=O)[*:2])c(N)c1=O; NMeV = CN[CH](C(=O)O)C(C)C; Sar = CNCC(=O)O
Potency means the concentration at half of the fitted maximal effect.

For the compound `OCCNC1CCCc2c1[nH]c1ccc(-c3ccccc3)cc21` (stereo not given), the Potency in test [1] is 23500 nM (active); in test [2] it was 18700 nM (active); in [3], 10500 nM (active); in test [4], 9350 nM (active); in [5], 18700 nM (active); in [6] it was 7430 nM (active). The Potency was 23500 nM (active) in [7]; 20900 nM (active) in test [8]; 9350 nM (active) in [9]; 23500 nM (active) in test [10]; 37200 nM (active) in test [11]; 8330 nM (active) in test [12]. In addition, the Potency was 5260 nM (active) in test [13]; 20900 nM (active) in test [14]; 20900 nM (active) in test [15]; 13200 nM (active) in [16]; 26400 nM (active) in test [17].
Regarding `CC(C)Oc1ccc(C(=O)N[C@H](CNC(=O)CN(C)C)Cc2ccc(-c3cn4cccc([C@H](C)O)c4n3)cc2)cc1Cl`, the Potency is 187 nM (active) in test [1]; 209 nM (active) in [2]; 209 nM (active) in test [5]; 74.3 nM (active) in test [6]; 132 nM (active) in [9]; 833 nM (active) in test [10]. For the same compound, the Potency is 743 nM (active) in [11], 469 nM (active) in test [12], 235 nM (active) in test [13] and 2640 nM (active) in test [17]. In addition, the Potency entry in test [3] and in test [7] was “inactive” throughout.
In the case of `CC(C)N1[N]C(=C2C=c3cc(O)ccc3=N2)c2c(N)ncnc21`, the Potency in test [1] is 5900 nM (active); in test [2], 296 nM (active); in test [3] it was 33.2 nM (active); in [4], 83.3 nM (active); in test [5] it was 264 nM (active); in [6], 1180 nM (active). Further, the Potency was 209 nM (active) in [7]; 235 nM (active) in test [9]; 209 nM (active) in [10]; 166 nM (active) in test [11]; 2350 nM (active) in test [12]; 743 nM (active) in test [13]. For the same compound, the Potency is 2090 nM (active) in test [18]; 1180 nM (active) in [14]; 83.3 nM (active) in test [15]; 83.3 nM (active) in test [19]; 59 nM (active) in [16].
In the case of `CCOC(=O)[C@@H](N)Cc1ccc(-c2cc(O[C@H](c3ccc(Cl)cc3-n3ccc(C)n3)C(F)(F)F)nc(N)n2)cc1`, the Potency in [1] is 9350 nM (active); in test [2] it was 11800 nM (active); in test [3], 9350 nM (active); in test [5], 20900 nM (active); in test [20], 6620 nM (active); in [6], 23500 nM (active). The Potency is 18700 nM (active) in [7]; 10500 nM (active) in test [8]; 18700 nM (active) in test [9]; 10500 nM (active) in test [10]; 20900 nM (active) in [11]; 10500 nM (active) in test [12]. Further, the Potency in test [14] is 18700 nM (active); in test [15] it was 11800 nM (active); in test [19], 11800 nM (active); in test [16] it was 18700 nM (active); in [17], 18700 nM (active).
As to `NC(=O)Nc1sc(-c2ccc(F)cc2)cc1C(N)=O`, the Potency in test [1] was 1480 nM (active); in test [2] it was 209 nM (active); in [3] it was 74.3 nM (active); in test [4], 833 nM (active); in test [5] it was 4690 nM (active); in test [20] it was 74.3 nM (active). Besides, the Potency was 332 nM (active) in [6]; 418 nM (active) in test [9]; 166 nM (active) in [10]; 4180 nM (active) in test [11]; 935 nM (active) in test [12]; 1660 nM (active) in test [13]. Further, the Potency in test [14] is 2960 nM (active); in [15], 3320 nM (active); in test [19] it was 13200 nM (active); in [16], 20.9 nM (active).
`C[C@H]1C[C@H]2[C@@H]3CCC4=CC(=O)C=C[C@]4(C)[C@@H]3C(=O)C[C@]2(C)[C@@]1(O)C(=O)CO`: the Potency result in test [1], in test [2], in [3], in test [4], in [5] and in test [7] was “inactive” throughout. For the same compound, the Potency entry in test [8], in test [9], in [10], in test [11], in test [12] and in [19] was “inactive” throughout. Also, the Potency result in test [16] is “inactive”.
Turning to `Cc1c2oc3c(C)ccc(C(=O)NC4C(=O)NC(C(C)C)C(=O)N5CCCC5C(=O)N(C)CC(=O)N(C)C(C(C)C)C(=O)OC4C)c3nc-2c(C(=O)NC2C(=O)NC(C(C)C)C(=O)N3CCCC3C(=O)N(C)CC(=O)N(C)C(C(C)C)C(=O)OC2C)c(N)c1=O` (stereo not given) (I: TVP[Sar][NMeV] / II: TVP[Sar][NMeV]; ester I:1-I:C, II:1-II:C; linker I:N-II:N via Actinocin(9to1); configuration not given here), the Potency entry in [1], in [2], in [3], in test [4], in test [20] and in [6] was “inactive” each time. Also, the Potency entry in test [7], in test [8], in test [9], in [10], in test [11] and in test [12] was “inactive” throughout. Moreover, the Potency entry in [13], in test [18], in test [14], in test [15], in test [19] and in test [16] was “inactive” each time. In test [17], the Potency entry is “inactive”.
Turning to `CCN(CC)Cc1ccc2cc(COC(=O)Nc3ccc(C(=O)NO)cc3)ccc2c1`, the Potency in [1] was 833 nM (active); in [2], 469 nM (active); in test [3], 526 nM (active); in test [5], 1480 nM (active); in test [20], 469 nM (active); in test [6] it was 74.3 nM (active). The Potency is 833 nM (active) in test [7]; 1180 nM (active) in [8]; 372 nM (active) in test [9]; 235 nM (active) in test [10]; 469 nM (active) in test [11]; 469 nM (active) in [12]. For the same compound, the Potency was 332 nM (active) in [13]; 41.8 nM (active) in test [18]; 743 nM (active) in [14]; 372 nM (active) in test [19]; 590 nM (active) in test [16]; 1320 nM (active) in test [17].
For `CN(C)c1ccc(C(=O)NCCCCCCC(=O)NO)cc1`, the Potency in [1] was 743 nM (active); in test [2], 105 nM (active); in [3] it was 132 nM (active); in [5], 2960 nM (active); in [20] it was 93.5 nM (active); in test [6], 166 nM (active). In addition, the Potency is 1870 nM (active) in [8]; 469 nM (active) in test [9]; 66.2 nM (active) in test [10]; 235 nM (active) in [11]; 93.5 nM (active) in [12]; 41.8 nM (active) in test [18]. Moreover, the Potency in test [14] is 2960 nM (active); in test [19], 743 nM (active); in test [16], 833 nM (active); in test [17] it was 1870 nM (active).
